PubChem BioAssay AID686970 (National Center for Advancing Translational Sciences (NCATS), 2013)
In all, about 360,000 compounds went through this assay and about 6,000 (1.7%) were called active. Entries that show only a call come without a potency. Another 8% or so got no clear call; they are omitted. The sample holds actives, similar compounds and a random draw of the others, so the mix is not that of the screen. Calls follow the shape of the dose curve; as a rule, active = well fitted cell-killing curve with a large enough effect; inconclusive = small, poorly fitted or top-dose-only effect, or effect the other way; inactive = flat fitted curve, though single readings scatter.

Assay: qHTS for induction of synthetic lethality in tumor cells producing 2HG: qHTS for the HT-1080-NT fibrosarcoma cell line; also: nearly all actives have a fitted effect of over 55% in size
Conditions: HT-1080-NT fibrosarcoma viability, CellTiter-Glo ATP luminescence, 48 h; series mostly up to 46.1 µM
From the text: Unbiased genomic sequencing for 22 glioma genomes found recurrent mutation of IDH1 on chromosome 2q33, a gene encoding the cytosolic isoform of IDH1 associated with the tricarboxylic acid cycle (TCA) that catalyzes the oxidative decarboxylation of isocitrate, yielding alpha-ketoglutarate and CO2 via NADP+ to NADPH conversion. Subsequent studies confirmed the recurrent IDH mutations in up to 70% of secondary gliomas and in 10% of AML cases. In addition, the somatic mutation of cancer-associated IDH1 is a point mutation resulting in various amino-acid substituents at Arginine132 (IDH1 R132), a key residue found in the enzyme's active site that when mutated, results in the loss-of-function in metabolizing isocitrate but confers a gain-of-function to produce the oncometabolite 2-hydroxyglutarate (2HG). This in effect defines IDH1 as an oncogene and provides an extraordinary opportunity to discover chemical probes against mutant IDH1 that may translate into much needed new therapies for glioma and AML patients.
This assay aims to perform a synthetic lethal screen for chemical probes specific for 2HG-producing tumor cells using matched paired cell lines (1) HT-1080-NT fibrosarcoma cell line that overproduces 2HG and (2) HT-1080-IDH1KD cell line which has IDH1 expression knocked-down. Desirable compounds are toxic to the NT fibrosarcoma cells but not to the IDH1KD cell line. The data in this AID corresponds to the results of the qHTS against the HT-1080-NT fibrosarcoma cell line.
[1] Dang L, Jin S, Su SM. IDH mutations in glioma and acute myeloid leukemia. Trends of Mol Med. 2010; 16(9): 387-97.
[2] Dang L et al. Cancer-associated IDH1 mutations produce 2-hydroxyglutarate. Nature. 2010; 465(7300):966.
NIH Molecular Libraries Probe Production Centers Network [MLPCN]
NIH Chemical Genomics Center [NCGC]
Assay Submitter (PI): Lenny Dang Ph.D., Agios Pharmaceuticals
Suspensions of trypsinized HT-1080-NT cells were dispensed into white, tissue culture-treated, solid 1536-well plates at 5uL/well (750 cells/well final concentration) in RPMI medium supplemented with 5% FBS. Plates were incubated at 37 degrees C for 2 hours, after which 23 nL of compounds or DMSO were delivered to each well using a pin tool. Plates were then incubated at 37 degrees C for an additional 48 hours. CellTiter-Glo viability reagent (Promega) was dispensed into wells (2.5uL/well) and incubated at room temperature for 10 minutes. The plates were measured on a PerkinElmer ViewLux plate reader for luminescent signal (clear filter, 1 sec exp). DMSO-treated control wells and media-only (no cells) control wells were used to normalize %Activity of identified toxic compounds; DMSO-treated wells corresponded to 0%Activity (100% viability), while media-only controls were used to normalize 100%Activity (0% viability).
Concentration-response curves were fitted to the signals arising from the resulting luminescence. The concentration-effect curves were then classified based on curve quality (r2), response magnitude and degree of measured activity, and compounds were subsequently categorized based on their curve class.
Potency is read from the fitted curve at half-maximal effect.

Compound	Potency
COC(=O)[C@H]1C[C@H](OC(=O)NCc2ccccc2)[C@@]2(O)CN(S(=O)(=O)c3ccc(C)cc3)CC2[C@H]1C(=O)OC (stereo not given in full)	inactive
O=C(NC1CCCCCC1)c1cccnc1Sc1ccc(Cl)cc1	inactive
COc1cc2ccc(C(C)=O)c(O)c2cc1OC	inactive
CCOC(=O)C(=Cc1ccccc1)C(=O)c1ccccc1	inactive
CC(C)CN1C(=O)CN(S(C)(=O)=O)CC1(C)C(=O)NCc1ccccc1 (stereo not given)	inactive
C=C1C(=O)[C@]23C[C@H]1CCC2[C@@]1(C)C(C[C@@H]3O)[C@](C)(C(=O)O)CC[C@@H]1O (stereo not given in full)	18.4 µM (active)
Cc1ccc(-c2nn(-c3ccccc3)cc2C(=O)NCCCN2CCCC2=O)cc1	inactive
O=C(CSc1nc(Nc2ccccc2)nc(N2CCOCC2)n1)Nc1cc(Cl)ccc1O	16.4 µM (active)
COc1ccc(-c2cc(C(=O)NCCCN3CCOCC3)no2)cc1	inactive
Cn1cccc1/C=N/NC(=O)c1ccc(OC(F)(F)C(F)F)cc1	inactive
O=C(c1cccc([N+](=O)[O-])c1)N1CCN(Cc2ccccc2)CC1	inactive
O=C(CN1CCN(Cc2ccccc2)CC1)Nc1ccc(F)c(F)c1	inactive
CN1OC[C@@H]2CN(S(=O)(=O)c3cccc4ccccc34)[C@H](c3ccc(N4CCCCC4)cc3)C[C@@H]21	inactive
O=C(Nc1ccccc1Cl)/C(Cl)=C(\Cl)S(=O)c1ccccc1 (stereo not given)	20.6 µM (active)
O=C(NOCc1ccccc1)c1cccc([N+](=O)[O-])c1	inactive
COc1cccc(-c2nc3nc(C)cc(C)n3c2NC2CCCCC2)c1	inactive
Cc1cccc(C)c1NC(=O)N1CC(C)OC(C)C1 (stereo not given)	inactive
CCCCNC(=O)C[C@@H]1C[C@@]2(C(=O)OCC)CCC=C2N(Cc2ccco2)C1=O	inactive
O=C(Nc1cccc(-c2cccc(Cl)c2)c1)C1CCN(C2CCC2)CC1	25.9 µM (active)
O=C(NCc1ccccc1)C1c2ccccc2OCC(=O)N1CCCN1CCOCC1 (stereo not given)	inactive
COc1ccc(-c2ccc3[nH]c4c(c3c2)CCN2C[C@H]3[C@H](C)ON(C)[C@H]3C[C@@H]42)cc1	inactive
O=C(COC(=O)c1cccc(Cl)c1Cl)NC1CCCCCC1	inactive
CC(C)OC(=O)c1ccc(NCc2cc(O)ccc2O)cc1Cl	20.6 µM (active)
Cc1ccnc(SC2CC(=O)N(c3ccccc3)C2=O)n1 (stereo not given)	inactive

Compound	Potency
CCC1CCCCN1CCCNC(=O)C1CCC(Cn2c(=O)[nH]c3ccccc3c2=O)CC1 (stereo not given)	inactive
NS(=O)(=O)c1ccc(CNC(=O)c2cc(S(=O)(=O)N3CCOCC3)ccc2N2CCCC2)cc1	inactive
COc1ccccc1NC(=O)N(O)C1(C#N)CCCCC1	inactive
COc1ccc(CNC(=O)c2ccc(-c3cccnc3)c3ccoc23)cc1OC	inactive
COC(=O)CC1=NN(c2ccccc2)C(=O)C1	inactive
COc1ccc(-c2c(-c3ccc(OC)cc3O)nc(C)nc2C(F)(F)F)cc1	inactive
COc1ccc(-c2cc(C)nc3nc(N)nn23)cc1	inactive
O=[N+]([O-])c1ccc(Oc2ccc(F)cc2Br)c2ccncc12	16.4 µM (active)
CCc1nc2c(OCCOc3ccccc3)cccn2c1N(C)C(=O)c1ccccc1F	inactive
COc1cccc(-c2cccc(NC(=O)C3CCN(C4CCC4)CC3)c2)c1	inactive
COCCSc1nnc(NC(=O)CCS(=O)(=O)Cc2ccccc2)s1	inactive
O=C(Nc1ccc(F)cc1)C1CCN(C(=O)c2ccc([N+](=O)[O-])cc2)CC1	inactive
CCNC(=O)C1(C)CCCN1C(=O)c1ccc(N(C)C)cc1 (stereo not given)	inactive
O=C(Nc1cnn(Cc2ccc(Cl)cc2)c1)C1CCCC1	inactive
O=C(O)CC1(CC(=O)Nc2cccc(C(F)(F)F)c2)CCCC1	inactive
Cc1ccc(C)c(NC(=O)c2ccc3nccnc3c2)c1	inactive
COC(=O)C1(C(=O)OC)C[C@H](c2ccccc2)N(Cc2ccccc2OC)[C@@H]1c1ccccc1	inactive
O=C(COC(=O)c1ccc([N+](=O)[O-])cc1Cl)NC(=O)c1ccccc1	inactive
COc1ccc(CC(N)c2csc(NC(=O)Cc3ccccc3)n2)cc1 (stereo not given)	23.1 µM (active)
Cn1nc(N)c2ncc(C(Cl)(Cl)Cl)nc21	inactive
CCCCN(CCCC)CCC(O)c1cc2c(Cl)cc(Cl)cc2c2cc(C(F)(F)F)ccc12 (stereo not given)	14.6 µM (active)
COc1ccc(S(=O)(=O)N(C)C)cc1NC(=O)COC(=O)c1n[nH]c2ccccc12	inactive
Cc1cccc(C)c1NC(=O)C(c1cccc(F)c1)N1CCN(C)CC1 (stereo not given)	inactive
Cc1ccc(C(O)c2ncc(-c3ccccc3F)[nH]2)cc1F (stereo not given)	inactive

Compound	Potency
COc1nc(N=C(N)N)nc2c(C)cccc12	inactive
CCOC(=O)N1CCN(C(c2ccnc3ccccc23)c2nnnn2-c2c(C)cccc2C)CC1 (stereo not given)	inactive
COc1ccc(CNC(=O)[C@H](Cc2c[nH]c3ccccc23)NC(C)=O)cc1OC	inactive
CCc1nnc(NC(=O)C2CCCN2S(=O)(=O)c2ccccc2)s1 (stereo not given)	inactive
Cc1nc2ccccc2nc(C)c1=NOCc1ccc(Cl)cc1Cl	inactive
COc1cc2nc(Cl)nc(NC3CC3)c2cc1OC	inactive
COC(=O)CSC1=C(C#N)C(c2ccccc2OC)C(C(=O)OC)C(=O)N1 (stereo not given)	inactive
C=CCNc1cnn(-c2ccc(C)cc2)c(=O)c1Cl	inactive
Cc1cc2nc(-c3ccco3)c(Cc3cccc(F)c3)n2c(C)c1Br	20.6 µM (active)
CCOC(=O)/C(=N\Nc1ccccc1Cl)N(C)C1CCS(=O)(=O)C1 (stereo not given)	inactive
COc1ccccc1CN1CCN(C(c2ccccc2)c2ccccc2)CC1	inactive
CCN(CCCCOC(=O)c1ccc(OC)c(OC)c1)C(C)Cc1ccc(OC)cc1 (stereo not given)	18.4 µM (active)
CC(NC(=O)c1ccccc1)C(=O)Nc1ccccc1 (stereo not given)	inactive
CC1(C(=O)NS(=O)(=O)c2ccccc2)CCN1C(=O)C/C=C/c1ccccc1 (stereo not given)	inactive
COc1cccc(CN2CCC(C(=O)NC(c3ccc4c(c3)OCO4)c3ccccn3)CC2)c1 (stereo not given)	inactive
COc1ccc(CN2CCC(C)(Oc3cccc(F)c3)C2)c2ccccc12 (stereo not given)	inactive
CC1(C(=O)NS(=O)(=O)c2ccc(C#N)cc2)CCN1C(=O)c1ccc(C2CCCCC2)cc1 (stereo not given)	inactive
CCCCCCNC(=O)O[C@H]1CN(C(=O)OC(C)C)N(C(=O)OC(C)C)[C@@H]2CN(S(=O)(=O)c3ccc(C)cc3)C[C@]12O	20.6 µM (active)
CC(=O)Nc1cnc(-c2ccc(O)cc2C)cn1	inactive
Clc1cc(-c2ccc(/C=N/n3cnnc3)o2)ccc1Br	inactive
CC1(C(=O)O)CCN1C(=O)/C=C/c1ccccc1 (stereo not given)	inactive
CN(C)CCNC(=O)/C(=C/c1cccc([N+](=O)[O-])c1)NC(=O)c1ccccc1	inactive
Cc1ccc(Nc2nc(-c3ccc(O)cc3O)cs2)nc1	1.64 µM (active)
Cc1ccc(-n2c(SCC(=O)NCCC3=CCCCC3)nc3n[nH]c(C)c3c2=N)cc1Cl	23.1 µM (active)

Compound	Potency
O=C(C1CCN(S(=O)(=O)c2cccs2)CC1)N1CCCCCC1	inactive
CCCOc1ccc(F)cc1-c1cc(C(=O)Nc2ccc(F)cc2)[nH]n1	inactive
CC(=O)Nc1ccc(CNc2nc(NCCN(C)C)nc3cc(-c4ccccc4)sc23)cc1	11.6 µM (active)
COc1ccc(-c2ccc(Nc3ccc(S(=O)(=O)N4CCCC4)cc3)nn2)cc1OC	11.2 µM (active)
COc1cccc2sc(N(CCCN(C)C)C(=O)C(c3ccccc3)c3ccccc3)nc12	20.6 µM (active)
CCCCc1c(-c2ccc(Br)cc2)ncn1CCc1ccccc1OC	9.2 µM (active)
CCOc1cc(/C=C(\C#N)c2nc(-c3cccs3)c(NC(C)=O)s2)ccc1O	3.26 µM (active)
CCCCn1nnnc1C(c1cc2ccccc2o1)N(C)Cc1ccc(Cl)c(Cl)c1 (stereo not given)	inactive
Nc1nc(NCC2CCCO2)nc(Nc2ccccc2F)c1[N+](=O)[O-] (stereo not given)	inactive
CC(OC(=O)c1ccc(NC(=O)CC#N)cc1)C(=O)Nc1ccc(S(=O)(=O)N2CCCC2)cc1 (stereo not given)	inactive
O=C(O)c1ccc(NC(=O)c2cn(-c3ccccc3)nc2-c2ccc(Cl)cc2)cc1	9.2 µM (active)
CN1CCN(C(=O)c2ccc(-c3cc4nc(NCc5cccnc5)n(C)c(=O)c4s3)cc2)CC1	inactive
COCCOC(=O)c1[nH]c2c(c1C)C(=O)CC(c1ccc(OC)cc1)C2 (stereo not given)	inactive
Clc1ccc2nc(-c3ccccc3)nc(C(Cl)Cl)c2c1	4.61 µM (active)
CCCCc1ccc(S(=O)(=O)NC(=O)C2(C)CCN2C(=O)c2c(C)noc2C)cc1 (stereo not given)	inactive
CCC(c1nc2ccccc2[nH]1)n1c(=O)c(-c2cccs2)nc2ccccc21 (stereo not given)	inactive
COc1ccc(C(=O)OCC(=O)Nc2cccc(C(C)=O)c2)cc1OC	inactive
COc1ccc(CNc2nc(NCc3ccc(OC)cc3)c3ncn(C4CCCC4)c3n2)cc1	7.31 µM (active)
CCOC(=O)[C@]12CCCC=C1N(CCC1=CCCCC1)C(=O)[C@H](CC(=O)N1CCSCC1)C2	inactive
CS(=O)(=O)c1cccc(-c2ccc3nncn3c2)c1	inactive
COc1ccc(OC)c(C(O)c2ncc(-c3cccc(C(F)(F)F)c3)[nH]2)c1 (stereo not given)	inactive
COCCCNC(=O)c1cccc2c(-c3ccc(O)c(OC)c3)coc12	inactive
COc1ccc(Oc2c(Cl)cnn(-c3ccccc3)c2=O)cc1	18.4 µM (active)
